A selection: hits, their analogues and other compounds. The true share with any hit is near 3.4%.
MITF inh = inhibitors of human MITF; O75030; AlphaScreen MITF homodimerization, bead proximity signal; inhibition, % at 2.6 µM; 0.91% of 650,000 active; AID 1259374; in the data active means inhibition above about 50%;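 further: 0% = vehicle wells with protein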
TEAD-YAP block = TEAD-YAP interaction inhibition. 1.4% of 640,000 active. HEK-TIYL cells, TEAD-Gal4/YAP UAS-luciferase luminescence. inhibition, % at 9.12 µM; in the data active means inhibition above about 32%;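 further: 0% = median of test compound wells and 100% = reference inhibitor wells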
FBW7 activator = activators of human E3 ligase FBW7; Q969H0; AlphaScreen FBW7–phospho-cyclin E peptide binding, activator screen; normalized activity (activation), % at 26.1 µM; 0.13% of 650,000 active; in the data active means normalized activity above about 1.9%;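 further: purified mutant Fbw7 with reduced substrate affinity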
GPR151 activ = activates the human receptor GPR151; Q8TDV0; PathHunter beta-arrestin GPR151 cells, luminescence; activation, % at 11.2 µM; 1% of 650,000 active; AID 1508602; in the data active means activation above about 4.9%;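 further: 0% = median of compound wells and 100% = cells with positive control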
Target sequence (Q8TDV0 whole entry, looked up): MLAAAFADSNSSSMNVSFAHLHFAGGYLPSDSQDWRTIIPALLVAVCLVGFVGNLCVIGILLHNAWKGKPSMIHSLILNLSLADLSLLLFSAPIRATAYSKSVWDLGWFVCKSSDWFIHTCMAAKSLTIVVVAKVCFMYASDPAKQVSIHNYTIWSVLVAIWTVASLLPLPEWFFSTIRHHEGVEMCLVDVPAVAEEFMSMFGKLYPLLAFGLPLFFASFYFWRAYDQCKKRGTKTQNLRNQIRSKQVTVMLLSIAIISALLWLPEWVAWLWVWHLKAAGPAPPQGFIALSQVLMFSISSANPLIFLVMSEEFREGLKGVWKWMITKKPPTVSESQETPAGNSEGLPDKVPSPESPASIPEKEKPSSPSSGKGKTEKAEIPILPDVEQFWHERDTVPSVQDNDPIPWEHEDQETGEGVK
* = called active by the depositor.

SMILES	MITF inh	TEAD-YAP block	FBW7 activator	GPR151 activ
CC1(C)N=C(N)N=C(N)N1c1ccc(Oc2ccc(Cl)cc2)c(Cl)c1	7	37*	0	-1
Cc1cc(C)cc(C(=O)N(C)C2CCS(=O)(=O)C2)c1 (stereo not given)	-2	-7	0	-1
COc1ccc(-c2cc(CC(=O)NC3CCCC3)no2)cc1OC	-13	5	0	1
CCOC(=O)c1ccc(Nc2c(-c3ccc(Cl)cc3)c(=O)c2=O)cc1	2	-7	0	0
CC(CN(C)C)CN1c2ccccc2Sc2ccccc21 (stereo not given)	5	8	0	1
Fc1ccc(CNc2nccn3c(-c4cccc5cccnc45)cnc23)cc1	-21	9	0	1
O=C(NCc1ccncc1)c1ccc2cncc(-c3ccccc3)c2n1	4	71*	0	0
CCN(CC)CCNC(=O)C1CCCN(c2nc3ccccc3n2C)C1 (stereo not given)	0	-7	0	0
CC(C)(C)C1(C)OC(O)(C(Cl)Cl)CC1=O (stereo not given)	20	5	0	0
O=C(Nc1cc(=O)[nH]c(=O)[nH]1)c1cccc(Br)c1	13	44*	1	0
Nc1ncnc(N2CCc3ccccc32)c1[N+](=O)[O-]	-3	36*	0	2
Oc1c(C=NC2CCCCCC2)sc2ccccc12	19	38*	-1	-2
CC1CC(Nc2ccccc2)c2ccccc2N1C(=O)C(C)(C)C (stereo not given)	1	6	1	-2
OCCCNc1ccc2ncc(-c3ccc(F)cc3)n2n1	2	54*	0	-1
O=C1/C(=C\c2ccco2)CCC/C1=C\c1ccco1	83*	0	0	0
O=C(COc1ccccc1[N+](=O)[O-])Nc1ccccn1	3	36*	0	-9
O=c1c(CN2CCN(Cc3ccccc3)CC2)coc2ccccc12	43	67*	0	-2
CCS(=O)(=O)N1CCc2ccc(NS(=O)(=O)C(C)C)cc2C1	-4	-2	0	-1
COc1ccc(NS(=O)(=O)c2ccc(-n3cccn3)cc2)cc1OC	6	40*	0	-1
Cc1nn(-c2ccccc2)c2sc(C(=O)Nc3ccc(Cl)cc3)cc12	0	-2	0	0
CCOc1ccc(NS(=O)(=O)c2ccc(CN3C(=O)c4cccnc4C3=O)cc2)cc1	5	-3	0	1
CCc1ccc(NC(=O)c2ccc(F)c(S(=O)(=O)N(CC)Cc3ccccc3)c2)cc1	-5	-2	0	0
Cc1cc(C)c(S(=O)(=O)Nc2ccc3c(c2)N(C(=O)C(C)C)CCC3)cc1C	-8	46*	0	1
CCOC(=O)C1C(=O)C=C(c2ccc(OC)cc2)CC1c1cccc(OC)c1OC (stereo not given)	5	-1	0	-1
O=C(c1cc(Cl)ccc1[N+](=O)[O-])n1cnc2ccccc21	15	9	1	-1
SMILES	MITF inh	TEAD-YAP block	FBW7 activator	GPR151 activ
Cc1ccc(N2C(=O)/C(=C/c3ccc(-c4ccc(Cl)c(Cl)c4)o3)C=C2c2ccccc2)cc1[N+](=O)[O-]	-8	-2	0	-2
COc1ccc(-c2nc(NCCN(C(C)C)C(C)C)c3ncn(-c4ccsc4)c3n2)cn1	13	35*	0	-1
CC(=O)c1c(C)oc2c1cc(NS(=O)(=O)c1ccc(Br)cc1)c1ccccc12	24	47*	1	-2
COC(=O)c1nn(-c2ccc(F)c(Cl)c2)cc1O	6	-31	0	0
Cc1ccc(C2=NN=C(NC(=O)CSc3nnc(C)s3)SC2)cc1	13	55*	0	-1
Clc1ccc(COc2ccccc2C2N(c3ccccc3)N=C(c3ccccc3)N2c2ccccc2)cc1 (stereo not given)	20	85*	0	0
CCN1CCCC1CNC(=O)C1=CCN(S(=O)(=O)c2ccccc2)CC1 (stereo not given)	-8	-9	0	1
COc1ccc(C(=O)Nc2cnc(NC(=O)c3ccccc3)cc2C)cc1	-8	45*	0	-2
CC1=CC(=O)C(N2CCC(Cc3ccccc3)CC2)=CC1=O	60*	4	0	-2
COc1cc(Nc2nc(Nc3cnccn3)nc3c2ncn3-c2ccccc2)cc(OC)c1OC	12	22	0	1
Cc1ncn(-c2ccc(Nc3ncc(Cl)c(-c4cnn(C)c4)n3)cc2)n1	-16	72*	0	-1
O=C(CCCc1nnc2n3nc(-c4ccccc4)nc3c3ccccc3n12)N1CCOCC1	-14	-1	0	-2
O=C1N[C@H](Cc2ccccc2)C(=O)N2CCN(C(=O)c3ccccc3)C[C@H]12	3	5	0	0
CN(C)C(=O)c1cc(CNCc2cccc(Cl)c2)cc(NC(=O)c2ccccn2)c1	-14	-4	0	1
O=C(CNC(=O)c1cccc(Br)c1)N/N=C/c1cn[nH]c1-c1ccccc1	2	7	0	0
CCN(CC)c1ccc(/C=N/Nc2ncnc(N)c2[N+](=O)[O-])cc1	-13	91*	-1	-9
CCc1ccccc1NC(=O)c1ccc(F)c(S(=O)(=O)N2CCN(c3cccc(C)c3)C(C)C2)c1 (stereo not given)	11	35*	0	-1
CCCC(=O)Oc1c(Sc2ccccc2[N+](=O)[O-])c(C)nn1C(C)(C)C	-14	34*	0	1
COc1cccc(/C=C/c2nc3ccccc3c(=O)[nH]2)c1O	15	65*	0	-11
COc1nc(NCC(C)C)nc(Oc2ccc(=O)n(-c3ccccc3)n2)n1	3	5	2.4*	0
c1cn(CCCNc2cc(-c3ccc(OC4CCCCO4)cc3)ncn2)cn1 (stereo not given)	20	50*	0	-1
COc1ccc2oc(C)c(C(O)c3cc4ccccc4o3)c2c1 (stereo not given)	-7	-3	0	0
COc1ccccc1Nc1nc(C2(C)CC(CC(C)C)C(=O)O2)cs1 (stereo not given)	8	55*	0	-1
Cc1ccc(C)c(OCC(=O)N/N=C\c2ccccc2F)c1	-8	-10	0	0
O=C(O)c1sc(C(=O)O)c2c1OCCO2	-6	-2	0	2
SMILES	MITF inh	TEAD-YAP block	FBW7 activator	GPR151 activ
O=C(Nc1nc2ccccc2[nH]1)c1ccccc1F	3	89*	0	-9
O=C(NCc1ccccn1)C(=O)Nc1cc(Cl)ccc1Cl	-5	-5	0	1
O=C(CN1CCN(C2CCCCC2)CC1)Nc1ccc(Br)cc1	5	10	0	0
CCOc1ccc(Nc2nc(-c3c(C)nc4cc(C)ccn34)cs2)cc1	0	67*	0	2
COc1cc(-c2nc(Nc3ccc(C)c(Cl)c3)c3ccccc3n2)cc(OC)c1OC	1	52*	0	0
COc1ccccc1N1CCN(C(=O)c2sc3ncnc(N4CCN(c5ccccc5OC)CC4)c3c2C)CC1	9	1	0	-1
CC(=O)Nc1ncc(Cc2cc(Cl)ccc2Cl)s1	3	19	0	2
COc1ccc(C2NC(C(=O)O)C3C(=O)N(c4ccc(F)cc4)C(=O)C23)c(OC)c1 (stereo not given)	-5	4	0	1
CCOC(=O)c1c(C)[nH]c(C2=NNC(=NC3CC3)SC2)c1C	5	78*	0	0
O=C(Oc1ccc(N2C(=O)C=CC2=O)cc1)c1cccc2ccccc12	14	10	1.9*	0
CC1CCN(C(=O)C2CCN(Cc3cccnc3)CC2)CC1	35	6	0	0
COc1ccc(/C=N/NC(=O)CCC(=O)Nc2ccc(Cl)cc2C)cc1OC	-3	-1	0	-1
COc1ccc(Cc2nnc(Nc3cccc(OC)c3)[nH]c2=O)cc1	14	57*	0	-1
CCCCOc1ccccc1NC(=O)C(F)(OC)C(F)(F)F (stereo not given)	14	36*	1	0
C=CCN(CC=C)S(=O)(=O)c1ccc(C(=O)Nc2ccc3c(c2)C(=O)N(C)C3=O)cc1	-3	8	0	1
